The list is not random: actives were taken first. Their share in the collection is about 7.3%.
FMDV inh: blocks foot and mouth disease virus; FMDV antiviral cell-based qHTS; Potency, µM (top dose mostly 57.9 µM), most hits filed as inhibitors; 410,000 tested, 1.2% active; AID 1159524; calls by dose curve; tested in HEK293T cells; note: read-out not given here; nearly all actives have a fitted effect of over 45% in size
AmpC detergent: AmpC beta-lactamase inhibition with detergent present. P00811. AmpC hydrolysis of nitrocefin, absorbance 480 nm, 0.01% Triton. Potency, µM (top dose mostly 114 µM), usual class: inhibitors. 370,000 tested, 0.041% active. AID 485294; note: nearly all actives have a fitted effect of over 25% in size
Target sequence (P00811 whole entry, looked up): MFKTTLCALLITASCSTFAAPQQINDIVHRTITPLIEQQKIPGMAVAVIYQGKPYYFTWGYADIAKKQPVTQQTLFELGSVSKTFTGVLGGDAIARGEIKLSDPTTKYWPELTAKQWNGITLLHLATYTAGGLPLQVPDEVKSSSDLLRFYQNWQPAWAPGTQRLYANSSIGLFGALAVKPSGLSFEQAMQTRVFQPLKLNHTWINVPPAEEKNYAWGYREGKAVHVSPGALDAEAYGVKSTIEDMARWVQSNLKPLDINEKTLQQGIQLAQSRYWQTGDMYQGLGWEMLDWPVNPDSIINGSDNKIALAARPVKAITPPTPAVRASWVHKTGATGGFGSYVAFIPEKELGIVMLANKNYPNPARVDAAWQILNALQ
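AmpC (5.3 nM in the dispensed reagent) in 20 mM phosphate pH 7.0 with 0.01% (detergent screen) or 0.0001% Triton X-100 was preincubated with compounds for 15 min at room temperature. Nitrocefin was then added from an 800 uM solution, and hydrolysis was followed at 480 nm.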
AmpC inh no detg: AmpC beta-lactamase inhibition without detergent; Potency, µM (titrated, usually from 57.1 µM), hits mostly inhibitors; P00811; AmpC nitrocefin hydrolysis, absorbance 480 nm, 0.0001% Triton; 330,000 tested, 0.52% active; note: nearly all actives have a fitted effect of over 20% in size
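AmpC (5.3 nM in the dispensed reagent) in 20 mM phosphate pH 7.0 with 0.01% (detergent screen) or 0.0001% Triton X-100 was preincubated with compounds for 15 min at room temperature. Nitrocefin was then added from an 800 uM solution, and hydrolysis was followed at 480 nm.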
HCV inh: inhibitors of hepatitis C virus infection; 340,000 tested, 3.4% active; Potency, µM (highest dose often 41.8 µM), most hits filed as inhibitors; Huh7.5.1 HCVcc-Cre infection, luciferase reporter, 44 h; AID 651820
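A cell-based infection assay in which seeded cells (1,000 per well) receive test compound after 4 h, are inoculated with HCVcc-Cre at approximately 0.5 moi, and are incubated 44 h before luminescence detection.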
HCMV inh: blocks human cytomegalovirus replication; activity change, negative = inhibition, % at 57.5 µM; AID 1259415; HFF cells, HCMV-luciferase reporter, 72 h; stronger effect = lower value; 410,000 tested, 4.5% active; in the data active = activity change below about -60%; inconclusive = no clear call, values can overlap the other calls; inactive = above about -39%
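Steps: HFFs plated, 16 h 37C; compounds added; HCMV-luciferase added to MOI 1 PFU/cell; 72 h 37C; OneGlo reagent, 5 min room temperature; luminescence read, normalized to controls.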
A number is an active result; n = inactive; u = inconclusive; x = no result given; [ ] = remark or other dose. Unless noted, calls come from the whole dose curve; as a rule, active = well fitted curve in the direction sought with a large enough effect; inconclusive = small, poorly fitted or top-dose-only effect, or another doubt; inactive = no such curve, though single readings can be large; an effect the other way counts as inactive or inconclusive.

SMILES	FMDV inh	AmpC detergent	AmpC inh no detg	HCV inh	HCMV inh
CCCCN(CC)CCNC(=O)c1cc2c(C)nc3ccccc3c2o1	n	n	n	6.3µM	u
O=C(C1CCC(Cn2c(=O)c3sccc3n(Cc3ccc(F)cc3)c2=O)CC1)N1CCOCC1 (stereo not drawn)	n	n	x	x	n
COc1cc(/C=C2\CC/C(=C\c3cc(OC)c(OC)c(OC)c3)C2=O)cc(OC)c1OC	u	n	n	13µM	n
Cc1cc(NS(=O)(=O)c2ccc(NC(=O)c3c(F)c(F)c(F)c(F)c3F)cc2)nc(C)n1	n	n	n	n	u
C[C@@H]1CN([C@@H](C)CO)C(=O)CCCn2cc(nn2)CO[C@H]1CN(C)C(=O)Nc1ccc(-c2cccs2)cc1	x	x	x	x	n
N=c1ccn2c(n1)O[C@H]1[C@@H](CO)[C@H](O)O[C@H]12	n	n	n	u	-98
O=C(COC(=O)c1ccc(O)cc1O)Nc1cc(-c2ccccc2)nn1-c1ccccc1	n	n	n	n	u
COc1cc(=O)n2c(c1C(=O)NCc1ccco1)CCN(C(=O)c1ccc(C)c(C)c1)CC2	n	x	x	x	x
COc1ccccc1/C=C(\NC(=O)c1ccc(OC)c(OC)c1)C(=O)Nc1ccc([N+](=O)[O-])cc1	n	n	n	n	n
Cc1cc(CNC(=O)COc2ccccc2)c2ccccc2n1	n	n	n	n	n
O=C(Cn1nc(C(=O)O)c2ccccc2c1=O)Nc1ccc(Br)cc1	n	n	n	n	n
C=Cc1cccc(NC(=O)c2ccc(NC(=O)c3ccco3)cc2)c1	n	n	n	11.2µM	u
O=C(Nc1nnc(-c2ccc(F)cc2)s1)Nc1ccccc1F	n	n	n	n	n
Cc1ccc2ncnc(NCCC(=O)O)c2c1	n	u	n	n	n
CCOC(=O)C1CCN(C(=O)CCCn2c(=O)c3cccn3c3cccnc32)CC1	n	n	n	n	u
CCCOc1ccc(C(=O)Nc2cccc(NC(=O)c3ccc(Cl)cc3Cl)c2)cc1	n	n	x	x	-91
CCOC(=O)C(CC)(CC)C(=O)/C=C/c1ccc(Br)cc1	u	n	n	u	-106
Oc1ccc(Br)c(CN2CCN(c3ncc(Cc4ccccc4)cn3)CC2)c1	n	x	x	x	n
CCNc1cc(N2CCCC2)ccc1[N+](=O)[O-]	n	u	n	u	n
Nc1ccc2c(c1)C(=O)C(=O)c1ccccc1-2	5.6µM	n	n	2.5µM	-98
Cc1nc2ccccc2c2oc(C(=O)NCC3COc4ccccc4O3)cc12 (stereo not drawn)	u	n	n	10µM	u
O=C(NNC1=NCCCCC1)c1cccc([N+](=O)[O-])c1	n	u	n[11.4 µM]	n	n
O=C(CSc1c2c(nc3ccccc13)CCCC2)NCc1ccco1	n	n	n	u	n
O=C(c1cc(N2CCOCC2)c(F)cc1[N+](=O)[O-])N1CCOCC1	n	n	n	n	n
O=C(NC1=NCCS1)c1ccccc1F	n	x	x	n	n
SMILES	FMDV inh	AmpC detergent	AmpC inh no detg	HCV inh	HCMV inh
Cc1ccccc1CS(=O)(=O)c1ncc(Cl)c(C(=O)Nc2nnc(C(C)C)s2)n1	20µM	n	x	x	-98.7
Cc1cc(C)c(NC(=O)CCCN2CCCC2)c(C)c1	n	u	n	n	-67
O=C(CSc1nc2ccccc2n1Cc1ccc(F)c(Cl)c1)N1CCN(c2ccc(F)cc2)CC1	u	n	x	x	n
Cc1ccc(NC(=O)CNC(=O)C23CC4CC(CC(C4)C2)C3)nc1	n	x	x	x	n
Nc1nc(NCc2ccccc2)nc(-c2ccccc2)n1	x	n	n	10µM	n
O=C(NCc1ccccc1Cl)c1cc2c(s1)CS(=O)(=O)C2	n	n	n	n	n
COc1cc(OC)c(OC)cc1/C=N/Nc1nc2ccccc2[nH]1	n	n	n	n	n
CN(C)c1ccc(NC(=O)c2ccc([N+](=O)[O-])cc2Cl)cc1	n	100µM	n	n	n
C=C1N(S(=O)(=O)C(F)(F)F)CCC12CN(C)c1ccccc12 (stereo not drawn)	x	x	x	x	n
Cn1nnnc1Sc1ncnc2scc(-c3ccccc3)c12	22.4µM	u	n	n	-67.1
CN(C)C(=O)COC(=O)c1ccccc1Nc1ccc(SC(F)F)cc1	n	n	n	u	-67
CCOC(=O)c1c(NC(=O)COC(=O)c2ccc(O)cc2)sc(C(=O)NC)c1C	n	x	x	u	n
COCC(=O)Nc1cc(C(=O)N2CCSCC2)cc2nc(-c3ccccc3)n(C)c12	n	x	x	x	x
COc1ccc(CNC(=O)CS(=O)(=O)c2cccc3nsnc23)cc1	n	n	x	x	n
COc1ccc(/C=C/C(=O)c2ccc(OC)cc2OC)c(OC)c1	n	n	n	u	-76
CC(=O)c1cccc(-n2nnnc2SCC(=O)Nc2ccccc2N2CCCCC2)c1	u	u	n	14µM	n
CCOC(=O)c1sc2nc(C)nc(NCc3ccc(F)cc3)c2c1C	n	n	n	u	u
Nc1[nH]c(C(=O)c2ccccc2)c(-c2cccc(C(F)(F)F)c2)c1C(=O)NCCc1c[nH]c2ccccc12	x	x	x	x	-72
COc1ccc(NC(C)C(=O)N/N=C/c2ccccc2OCc2cccc(Br)c2)cc1 (stereo not drawn)	n	n	n	11.2µM	n
CCN1C(=O)N/C(=C/c2ccc(C)o2)C1=O	n	n	n	n	n
Cc1ccc(NC(=O)c2nc[nH]c2C(=O)N2CCc3ccccc3C2)cc1	n	n	n	n	-75
C=CCN=C1S/C(=C\c2ccc(Cl)cc2)C(=O)N1CC=C	n	n	n	n	-84
NC(=O)c1cc(N2CC2)c([N+](=O)[O-])cc1[N+](=O)[O-]	1.26µM	x	x	n	n
COc1ccc(C(=O)Nc2cccc(/C(C)=N\NC(=O)c3ccoc3C)c2)cc1OC	n	n	n	u	n
Clc1ccc(NNc2ccnc3cc(Cl)ccc23)cc1	n	u	n	n	-69
Cc1ccc(S(=O)(=O)Nc2cc(C(=O)N3CCC4(CC3)OCCO4)ccc2N2CCCCC2)cc1	n	n	n	n	u
CCCCC(=O)NCc1nc2cccnc2n1Cc1ccc(OC)cc1	u	n	x	x	u

Screening data as filed in PubChem.
